# Experimental data published in PubChem BioAssay (EPA / NIEHS).
# Active and inactive are the calls of the source. The calls were made as follows: active = hit-call score of the fitted dose curve at least 0.9, where 1 is the maximum; inactive = score below 0.9.
# Experiment: ATG_FoxO_CIS: Attagene CIS-FACTORIAL HepG2 Assay for human Forkhead box O (FoxO) (AID 2282943)
# Conditions: HepG2 Attagene cis-reporter, FoxO element, mRNA; actives raise or lower the signal
# Experimental: ATG_CIS is a cell-based, multiplexed-readout assay that uses HepG2, a human liver cell line, with measurements taken at 24 hours after chemical dosing in a 24-well plate.ATG_FoxO_CIS is one of 52 assay component(s) measured or calculated from the ATG_CIS assay. It is designed to make measurements of mRNA induction, a form of inducible reporter, as detected with fluorescence intensity signals by Reverse transcription polymerase chain reaction (RT-PCR) and Capillary electrophoresis technology.Data from the assay component ATG_FoxO_CIS was analyzed into 1 assay endpoint. This assay endpoint, ATG_FoxO_CIS, was analyzed with bidirectional fitting relative to DMSO as the negative control and baseline of activity. Using a type of inducible reporter, measures of mRNA for gain or loss-of-signal activity can be used to understand the reporter gene at the transcription factor-level as they relate to the gene FOXO1 and FOXO3. Furthermore, this assay endpoint can be referred to as a primary readout, because this assay has produced multiple assay endpoints where this one serves a reporter gene function. To generalize the intended target to other relatable targets, this assay endpoint is annotated to the dna binding intended target family, where the subfamily is forkhead box protein.
# Human liver HepG2 cells are transiently transfected with multiple reporter transcription units (MRTUs) in 6-well plates using FuGene 6 reagent (Roche; 3 ml FuGene/1 mg DNA). The MRTU constructs are regulated by a cis-regulating element (promoter). […] A major difference between the CIS and TRANS system is that in CIS activities of endogenous TFs are measured, whereas the TRANS assay evaluates changes in activities of exogenous, chimeric NR-Gal4 proteins. […] At the end of 24 hour incubation, total RNA was isolated using TriZol reagent (Invitrogen). The isolated RNA is then reverse-transcribed using oligo(dT) primer and Mo-MLV reverse transcriptase (Invitrogen) with DNAse I (Ambion) treatment for 30 min. The one-tenth of the produced cDNA was amplified by PCR using Taq DNA polymerase (Invitrogen) and two reporter sequence-specific primers. The PCR products were fluorescently labeled by primer extension with 6-arboxyfluorescein (6-FAM) 5'-labeled reporter sequence-specific primer (2 min at 95 C, 20 s at 68 C and 10 min at 72 C) and these products were digested with 5U of HpaI (New England Biolabs) for 2h at 37 C. The fragments were purified using Qiaquick PCR columns (Qiagen), analyzed on an ABI 3130xL genetic analyzer (Applied Biosystems) with peak positions identified by using a set of X-rhodamine (ROX)-labeled MapMarker1000 molecular weight standards (BioVentures). The raw capillary electrophoresis data was processed using Attagraph software (Attagene).
row,SMILES,outcome
1,OCC(F)(F)OC(F)(F)C(F)(F)OC(F)(F)CO,inactive
2,Cn1[nH]nnc1=S,inactive
3,Cc1ccc(N)cc1N,inactive
4,Nc1ccc(Sc2ccc(N)cc2)cc1,inactive
5,O=[N+]([O-])c1cc(Cl)ccc1Cl,inactive
6,Cc1ccc(O)cc1C,inactive
7,O=C(O)C=CC(F)(C(F)(F)F)C(F)(F)F,inactive
8,N#C/C=C/c1ccccc1,inactive
9,FC(F)(F)c1ccc(Cl)cc1,inactive
10,CCCCc1ccccc1,inactive
11,CCN(CC)C1CCCCC1,inactive
12,c1nc[nH]n1,inactive
13,CCOP(=S)(OCC)SCS(=O)(=O)CC,inactive
14,N#Cc1c(-c2ccc(Cl)cc2)[nH]c(C(F)(F)F)c1Br,inactive
15,CCNc1nc(Cl)nc(NC(C)(C)C)n1,inactive
16,CC(C)(C)OOC(C)(C)C,inactive
17,Nc1ccc2ccccc2c1,inactive
18,O=C(O)C(Cl)Cl,inactive
19,CCOP(=S)(S)OCC,inactive
20,CCN(CC)c1ccccc1,inactive

row,SMILES,outcome
1,CSC(C)(C)C=NO,inactive
2,CC(Cc1ccc(OCC(=O)O)cc1)NCC(O)c1csc(C(F)(F)F)n1 (stereo not given),inactive
3,CC(O)C#N (stereo not given),inactive
4,Nc1cc2c3c(c1)C(c1ccccc1)=N[C@@H](NC(=O)c1cccnc1)C(=O)N3CC2,inactive
5,CCOP(=S)(OCC)SCn1nnc2ccccc2c1=O,inactive
6,CCOP(=S)(OCC)SCSc1ccc(Cl)cc1,inactive
7,CCOP(=S)(OCC)SCSCC,inactive
8,CCCN(CCC)c1c([N+](=O)[O-])cc(C(C)C)cc1[N+](=O)[O-],inactive
9,OCC(F)(F)OC(F)(F)C(F)(F)OC(F)(F)C(F)(F)OC(F)(F)CO,inactive
10,CCCCN(CC)C(=O)SCCC,inactive
11,Cc1ccc2c(c1N)C(=O)c1ccccc1C2=O,inactive
12,O=[N+]([O-])c1ccc(Cl)c(Cl)c1,inactive
13,COP(=O)(O)OC,inactive
14,Clc1ccc(Oc2ccccc2)cc1,inactive
15,Nc1ccc(Cl)cc1,inactive
16,CC(C)Nc1ccc(Nc2ccccc2)cc1,inactive
17,CC(O)C(F)(F)C(F)(F)F (stereo not given),inactive
18,c1cc2c3c(cccc3c1)CC2,inactive
19,CCC1(c2ccccc2)C(=O)N=C(O)NC1=O (stereo not given),inactive
20,[N-]=[N+]=[N-],inactive
